# According to the supplement of paper PMC8728848:
# Many of the other results were omitted from the sample, so the strongest signals are more common in it than they were.
# Key:
# Assay in all cases: glycan array binding signal (z-score within array); higher = stronger binding
# Conditions in all cases: glycan notation: IUPAC condensed, linker removed
# [1] = target: Neu5Ac(a2-3)Gal(b1-4)[Fuc(a1-3)]GlcNAc
# How it was run: (§1)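 Glycan array binding is given as a within-array Z-score, which can be read as non-binding when negative. The arrays, 3228 of them, came from the Consortium for Functional Glycomics database and were retained only where the protein sequence was available. Z-scores were averaged across arrays of the same protein sequence at different concentrations or buffers and across linkers.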
# [2] = target: Neu5Ac(a2-3)GalNAc(b1-4)GlcNAc
# How it was run: as §1
# [3] = target: Neu5Ac(a2-6)Gal(b1-4)GlcNAc(b1-3)Gal(b1-4)GlcNAc(b1-3)Gal(b1-4)GlcNAc
# How it was run: as §1
# [4] = target: Neu5Ac(a2-6)GlcNAc(b1-4)GlcNAc
# How it was run: as §1
# [5] = target: Neu5Ac(a2-8)Neu5Ac(a2-3)Gal(b1-4)Glc
# How it was run: as §1
# [6] = target: Neu5Ac(a2-8)Neu5Ac(a2-3)[GalNAc(b1-4)]Gal(b1-4)Glc
# How it was run: as §1
# Neu5Gc(a2-6)GalNAc = target: Neu5Gc(a2-6)GalNAc
# How it was run: as §1
binder,measurement,setting,value
XCL (Xerocomus chrysenteron) (protein) MSYSITLRVYQTNRDRGYFSIVEKTVWHFANGGTWSEANGAHTLTQGGSGTSGVLRFLSTKGERITVAVGVHNYKRWCDVVTGLKPDETALVINPQYYNNGGRDYVREKQLAEYSVTSAIGTKVEVVYTVAEGNNLEANVIFS,glycan array binding signal (z-score),[1],-0.3
same,glycan array binding signal (z-score),[2],-0.279
same,glycan array binding signal (z-score),[3],-0.311
same,glycan array binding signal (z-score),[4],-0.322
same,glycan array binding signal (z-score),[5],-0.311
same,glycan array binding signal (z-score),[6],-0.316
same,glycan array binding signal (z-score),Neu5Gc(a2-6)GalNAc,0.059
